These results are taken from PubChem BioAssay (Tox21).

Structures are written as SMILES. Several values for one entry are separate records, joined by “and”; a condition that tells them apart may be missing. Identical values can stand only once. Results filed as inconclusive are left out. Where a structure was tested more than once in an assay, its records may differ in their call. Activity calls are given as the source filed them. Unless noted, calls come from the whole dose curve; as a rule, active = well fitted curve in the direction sought with a large enough effect in the repeat runs; inconclusive = weak or mixed curves; inactive = no such curve, though single readings can be large; an effect the other way counts as inactive or inconclusive.

Assay [1] in a line: qHTS assay to identify small molecule agonists of H2AX - cell viability counter screen (AID 1224847; calls by dose curve; note: nearly all actives have a fitted effect of over 30% in size; note: potency is the fitted concentration of half-maximal effect). A digest of the protocol:
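Cells plated first: CHO-K1, 1000 per well in 10% FBS medium, incubated overnight at 37C. Then 15-point compound titration added (final DMSO 0.76%) for 3 hr. Finally CellTiter-Glo added and luminescence read.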
A general note: qHTS replaces the single test concentration by a dilution series.

A short description of assay [2]: qHTS assay to identify small molecule antagonists of the estrogen related receptor (ERR) signaling pathway from Tox21 library (AID 1224848). Note: nearly all actives have a fitted effect of over 50% in size. Note: potency is the fitted concentration of half-maximal effect. A digest of the protocol:
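Reading was by luminescence 30 min after ONE-Glo addition. Before that, ERR cells at 2,000 per well had rested 6 h at 37 C/5% CO2 and then received pin-tooled compounds in DMSO for 18 h at 37 C.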

Assay [3] is described as follows: qHTS assay to identify small molecule agonists of the estrogen related receptor (ERR) signaling pathway from Tox21 library (AID 1224849; calls by dose curve; note: nearly all actives have a fitted effect of over 15% in size). Conditions: ERR reporter cell line, ONE-Glo luciferase, 18 h. A digest of the protocol: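 Six hours post-seeding at 37 C/5% CO2, ERR cells receive DMSO-solubilised compounds; after 18 h at 37 C, ONE-Glo reagent is applied and luminescence recorded.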

The nature of assay [4]: qHTS RealTime-Glo MT Cell Viability Assay in HepG2 cells - 24 hour (AID 1224867). Note: nearly all actives have a fitted effect of over 50% in size. Note: potency is the fitted concentration of half-maximal effect. A digest of the protocol:
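Cell number in HepG2 cultures estimated from NanoLuc luminescence generated by metabolic reduction of a prosubstrate by living cells. The homogeneous, nonlytic format allowed repeated reads at 0, 8, 16, 24, 32 and 40 h of compound exposure.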

A short description of assay [5]: qHTS RealTime-Glo MT Cell Viability Assay in HEK293 cells - 32 hour (AID 1224868). Note: nearly all actives have a fitted effect of over 50% in size. Note: potency is the fitted concentration of half-maximal effect. A digest of the protocol:
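Homogeneous bioluminescent viability format in HEK293 cells (600 cells/well). Following 5 h at 37 C/5% CO2, 23 nL compound was pintooled; the signal was measured repeatedly during 40 h incubation.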

Assay [6] in a line: qHTS RealTime-Glo MT Cell Viability Assay in HepG2 cells - 40 hour (AID 1224870). Note: nearly all actives have a fitted effect of over 50% in size. Note: potency is the fitted concentration of half-maximal effect. A digest of the protocol:
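Real-time viability: cells seeded at 600 per well together with NanoLuc and cell-permeant prosubstrate, compounds added after 5 h incubation. Luminescence tracked at 0, 8, 16, 24, 32 and 40 h of exposure.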

Assay [7] can be described thus: A CellTox Green Cytotoxicity Assay to monitor cytotoxicity in HEK293 cells - 40 hour (AID 1224871). Note: nearly all actives have a fitted effect of over 45% in size. Note: potency is the fitted concentration of half-maximal effect. A digest of the protocol: (§1)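 Seeding of HEK293 cells together with cytotoxicity dye preceded a 5 h incubation at 37 C/5% CO2. Test compounds in DMSO were then added and fluorescence monitored across 40 h.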
A short description of assay [8]: A CellTox Green Cytotoxicity Assay to monitor cytotoxicity in HEK293 cells - 0 hour (AID 1224869). Note: nearly all actives have a fitted effect of over 50% in size. A digest of the protocol: as §1
[9] abbreviates: at 92.4 µM (top of the series) unless noted.
% is set by controls: 0 for no effect and ±100 for the full control effect.

Take `CCC(C)Nc1ccc(NC(C)CC)cc1` (stereo unspecified): the Potency in assay [1] was 23 µM (active); in assay [2], 6.23 µM (active); in assay [4] it was 17.7 µM (active); in assay [5], 4.45 µM (active); in assay [6] it was 17.7 µM (active); in assay [7] it was 12.5 µM (active). In assay [3] (setting [9]), the activity change, positive = activation is -80.2% (inactive).
`OC1(c2ccc(Cl)c(C(F)(F)F)c2)CCN(CCCC(c2ccc(F)cc2)c2ccc(F)cc2)CC1`: the Potency was 55.2 µM (active) in assay [1]; 8.41 µM (active) in assay [2]; 9.52 µM (active) in assay [4]; 9.52 µM (active) in assay [5]; 9.52 µM (active) in assay [6]. In addition, the activity change, positive = activation in assay [3] (setting [9]) was -71.9% [at 42.5 µM] (inactive). Also, the Potency result in assay [8] was “inactive”.
As for `[Cl][Au]([Cl])[Cl]`, the Potency result in assay [1] and in assay [8] was “inactive” throughout. In addition, the Potency is 3.06 µM (active) in assay [2], 9.77 µM (active) in assay [4], 8.71 µM (active) in assay [6] and 21.9 µM (active) in assay [7]. In addition, the activity change, positive = activation in assay [3] (setting [9]) is -67.4% (inactive).
Take `CN(C)c1ccc(C2(c3ccc(N(C)C)cc3)OC(=O)c3cc(N(C)C)ccc32)cc1`: the Potency entry in assay [1], in assay [2], in assay [5] and in assay [8] was “inactive” each time. Moreover, the activity change, positive = activation in assay [3] (setting [9]) is -13.6% (inactive).
Regarding `CCCCc1oc2ccc(NS(C)(=O)=O)cc2c1C(=O)c1ccc(OCCCN(CCCC)CCCC)cc1`, the Potency in assay [1] was 43.8 µM (active); in assay [2] it was 16.8 µM (active); in assay [4] it was 9.52 µM (active); in assay [5], 9.52 µM (active); in assay [6] it was 9.52 µM (active); in assay [7], 19 µM (active). The activity change, positive = activation in assay [3] (setting [9]) is -64.5% [at 42.5 µM] (inactive). Also, in assay [8], the Potency entry was “inactive”.
Regarding `CCCCCCCC[N+](CCCCCCCC)(CCCCCCCC)CCCCCCCC`, the Potency in assay [1] is 17.9 µM (active); in assay [2] it was 0.768 µM (active); in assay [4] it was 24.5 µM (active); in assay [5] it was 6.15 µM (active); in assay [6], 24.5 µM (active); in assay [7], 19.5 µM (active). Further, the activity change, positive = activation in assay [3] (setting [9]) was -81.8% (inactive). Besides, in assay [8], the Potency result is “inactive”.
Consider `Clc1ccccc1C(c1ccccc1)(c1ccccc1)n1ccnc1`, for which the Potency in assay [1] is 40.1 µM (active) and inactive; in assay [2], 3.86 µM (active) and 11.9 µM (active); in assay [4] it was 21.9 µM (active) and inactive; in assay [5], 21.9 µM (active) and 6.74 µM (active); in assay [6], 24.5 µM (active) and inactive; in assay [7] it was 43.6 µM (active) and inactive. Besides, the activity change, positive = activation in assay [3] (at 42.5 µM (top of the series)) is -60.3% (inactive); in assay [3] (at 92.4 µM (top of the series)), -72.6% (inactive). Moreover, the Potency result in assay [8] is “inactive”.
On to `CNc1ccc(O)cc1`, for which the Potency is 101 µM (active) in assay [1], 12.3 µM (active) in assay [5] and 9.75 µM (active) in assay [7]. Moreover, the activity change, positive = activation in assay [3] (setting [9]) is -69.6% (inactive). Moreover, in assay [8], the Potency entry is “inactive”.
Regarding `CC1=C(/C=C/C(C)=C/C=C/C(C)=C/C=O)C(C)(C)CCC1`, the Potency was 39.9 µM (active) in assay [1], 54.6 µM (active) in assay [4], 19.4 µM (active) in assay [5] and 38.7 µM (active) in assay [7]. Also, the Potency entry in assay [8] was “inactive”.
As to `Oc1ccc(N=Nc2ccccc2)cc1`, the Potency result in assay [4] and in assay [6] was “inactive” throughout. For the same compound, the Potency in assay [5] is 19.8 µM (active).
On to `O=c1cc(-c2ccc(O)cc2)oc2cc(O)cc(O)c12`, for which the Potency entry in assay [4], in assay [8] and in assay [6] was “inactive” each time.
On to `NNc1nc(-c2ccc(N)cc2)cs1`, for which the Potency in assay [2] was 61.1 µM (active). Also, the activity change, positive = activation in assay [3] (setting [9]) was -40.8% (inactive). For the same compound, the Potency result in assay [4], in assay [8], in assay [6] and in assay [7] was “inactive” throughout.
On to `O=c1c(-c2ccccc2)c1-c1ccccc1`, for which the Potency in assay [2] is 8.41 µM (active); in assay [4] it was 16.9 µM (active); in assay [5] it was 13.4 µM (active); in assay [6] it was 15.1 µM (active); in assay [7] it was 5.35 µM (active). In assay [3] (setting [9]), the activity change, positive = activation is -61.4% [at 42.5 µM] (inactive). Moreover, the Potency result in assay [8] was “inactive”.
As for `[Cl][Bi]([Cl])([c]1ccccc1)([c]1ccccc1)[c]1ccccc1`, the Potency in assay [1] was 35.5 µM (active); in assay [4], 6.88 µM (active); in assay [5] it was 2.44 µM (active); in assay [6] it was 7.71 µM (active); in assay [7], 24.4 µM (active). Also, in assay [8], the Potency result is “inactive”.
